Data taken from PubChem BioAssay (Tox21).
Where “and” joins values, the source holds several entries; their conditions need not be identical. Equal values may be shown once. Records with an inconclusive call do not appear. A call without a number means that no potency is given here. More than one record can exist for a structure, and the calls need not agree. Calls of active or inactive are those of the source. Unless noted, calls follow the shape of the dose curve; as a rule, active = well fitted curve in the direction sought with a large enough effect in the repeat runs; inconclusive = weak or mixed curves; inactive = no such curve, though single readings can be large; an effect the other way counts as inactive or inconclusive.

Tests used:
[1] = qHTS assay to identify small molecule antagonists of the estrogen receptor alpha (ER-alpha) signaling pathway using the BG1 cell line in the presence of 0.1 nM 17-beta-estradiol - cell viability counter screen (AID 1259241); also: nearly all actives have a fitted effect of over 40% in size
Method in brief: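 VM7Luc4E2 cells (endogenous full-length ER-alpha, 4xERE-luciferase), cultured 5 days in charcoal-stripped serum, exposed to compounds with 0.1 nM 17beta-estradiol (final) for 22 hr at 37C. Viability read in same wells as live-cell protease fluorescence after 30 min.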

[2] = qHTS assay to identify small molecule antagonists of the androgen receptor (AR) signaling pathway using the MDA cell line in the presence of 0.5 nM R1881 - cell viability counter screen (AID 1259242); also: nearly all actives have a fitted effect of over 45% in size; also: potency is read from the fitted curve at half-maximal effect
Method in brief: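 R1881 at 0.5 nM final stimulated MDA-kb2 cells during 16 hr compound treatment at 37C. Cytotoxicity read: CellTiter-Fluor fluorescence after 30 min.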

[3] = biological target: Androgen receptor (Homo sapiens) (UniProt P10275); assay: qHTS assay to identify small molecule antagonists of the androgen receptor (AR) signaling pathway using the MDA cell line in the presence of 0.5 nM R1881 (AID 1259243); also: nearly all actives have a fitted effect of over 50% in size; also: potency is read from the fitted curve at half-maximal effect
Method in brief: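 We exposed MDA-kb2 cells to compounds under 0.5 nM R1881 stimulation for 16 hr at 37C and quantified MMTV-driven luciferase by luminescence.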

[4] = qHTS assay to identify small molecule HDAC inhibitors (AID 1259364);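 also: wild-type HCT-116 cells with endogenous class I/II HDAC activity; top concentration of the series differs between compounds; nearly all actives have a fitted effect of over 45% in size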
Method in brief: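 Relative class I and II HDAC activity is taken from the luminogenic signal in HCT-116 cells, with compound exposure 2 hr and reagent development 30 min at room temperature.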

[5] = qHTS assay to identify small molecule HDAC inhibitors - cell viability counter screen (AID 1259365); also: nearly all actives have a fitted effect of over 50% in size; also: potency is read from the fitted curve at half-maximal effect
Method in brief: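 Wild-type HCT-116 cells, 1,500/well, cultured overnight, then compound-treated 2 h at 37 C. Viability measured as ATP luminescence with CellTiter-Glo after 30 min at room temperature.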

[6] = qHTS assay to identify small molecule antagonists of the sonic hedgehog signaling (Shh) pathway - cell viability counter screen (AID 1259367); also: nearly all actives have a fitted effect of over 55% in size; also: potency is read from the fitted curve at half-maximal effect
Method in brief: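 Cells: 3T3 Gli1-Luc, 2,000/well, 4 hr pre-incubation. Compounds in DMSO, then conditioned medium. Incubation 24 hr, 37C, 5% CO2. CellTiter-Fluor at 23 hr, 1 hr, fluorescence.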

[7] = qHTS assay to identify small molecule agonists of the sonic hedgehog signaling (Shh) pathway (AID 1259368; calls by dose curve;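 also: NIH/3T3-derived 3T3Gli1-Luc cells carrying a stable Gli1-driven firefly luciferase reporter; series mostly up to about 92 µM; nearly all actives have a fitted effect of over 15% in size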)
Method in brief: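 Mouse fibroblast (NIH/3T3) reporter cells with stably integrated Gli1-Luc were treated 24 hr with compound; firefly luciferase luminescence served as the read-out.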

[8] = biological target: Estrogen receptor beta (Homo sapiens) (UniProt Q92731); assay: qHTS assay to identify small molecule agonists of the estrogen receptor beta (ER-beta) signaling pathway (AID 1259377; active = well fitted activation curve with a large enough effect in the signal ratio in the repeat runs, not every such curve was filed as active; the % refers to the signal ratio)
Method in brief: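 ER-beta-UAS-bla HEK293T cells in medium with 2% charcoal-stripped FBS were exposed to compounds for 16 h at 37C. Beta-lactamase reporter activity was read as fluorescence after 2 h with LiveBLAzer B/G FRET substrate at room temperature.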

[9] = biological target: Estrogen receptor beta (Homo sapiens) (UniProt Q92731); assay: qHTS assay to identify small molecule antagonists of the estrogen receptor beta (ER-beta) signaling pathway (AID 1259378; active = well fitted inhibition curve with a large enough effect in the signal ratio in the repeat runs, not every such curve was filed as active; the % refers to the signal ratio)
Method in brief: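 Antagonist mode: compounds added to beta-lactamase reporter HEK293T ER-beta-UAS cells stimulated with E2 (1nM final), 16 hr at 37C. LiveBLAzer B/G FRET substrate, 2 hours room temperature, fluorescence read-out.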

[10] = qHTS assay to identify small molecule agonists of the androgen receptor (AR) signaling pathway in the presence of an antagonist - cell viability counter screen (AID 1259379); also: nearly all actives have a fitted effect of over 25% in size; also: potency is read from the fitted curve at half-maximal effect
Method in brief: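 A CellTiter-Fluor read-out measured viability of MDA-kb2 reporter cells (MMTV promoter with AR and GR response elements). Treatment: nilutamide 3.0uM final with compounds at 15 concentrations, 16 hr, 37C, 0% CO2.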

[11] = biological target: Androgen receptor (Homo sapiens) (UniProt P10275); assay: qHTS assay to identify small molecule agonists of the androgen receptor (AR) signaling pathway in the presence of an antagonist (AID 1259381; calls by dose curve; also: nearly all actives have a fitted effect of over 15% in size)
Method in brief: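 Using human MDA-kb2 cells with an MMTV promoter–luciferase construct (AR and GR response elements), agonist activity is scored under 3.0uM nilutamide (final) co-treatment; 16hr incubation, 37C, luminescence readout via ONE-Glo.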

[12] = qHTS assay to identify small molecule agonists or antagonists of the thyroid stimulating hormone receptor (TSHR) signaling pathway - wild type cell line counter screen (AID 1259384; calls by dose curve)
Method in brief: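 Counter screen in untransfected Hek293: compounds (15-point titration, triplicate) plus phosphodiesterase inhibitor Ro20-1724 added after 18 h plating; 30 min RT. Intracellular cAMP via competitive d2/cryptate immunoassay, 1 h incubation.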

[13] = biological target: Thyrotropin receptor (Homo sapiens) (UniProt P16473); assay: qHTS assay to identify small molecule antagonists of the thyroid stimulating hormone receptor (TSHR) signaling pathway (AID 1259385; calls by dose curve; also: nearly all actives have a fitted effect of over 20% in size)
Method in brief: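 Antagonist mode: compound-treated TSHR-expressing HEK293 cells were stimulated with 1.5 ng/mL TSH (final) in presence of Ro20-1724 for 30 min at RT. HTRF cAMP detection after 1 h; each compound tested at 15 concentrations, triplicate.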

[14] = biological target: Estrogen receptor (Homo sapiens) (UniProt P03372); assay: qHTS assay to identify small molecule antagonists of the estrogen receptor alpha (ER-alpha) signaling pathway using the BG1 cell line in the presence of 0.1 nM 17-beta-estradiol (AID 1259244); also: nearly all actives have a fitted effect of over 50% in size; also: potency is read from the fitted curve at half-maximal effect
Method in brief: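 VM7Luc4E2; 4xERE-luciferase; 0.1 nM E2 final; 22 h co-incubation, 37C; ONE-Glo luminescence after 30 min at room temperature.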

[15] = qHTS assay to identify small molecule agonists of the sonic hedgehog signaling (Shh) pathway - cell viability counter screen (AID 1259366); also: nearly all actives have a fitted effect of over 50% in size; also: potency is read from the fitted curve at half-maximal effect
Method in brief: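 NIH/3T3-derived Gli1-Luc reporter cells, 2,000 per well, received compound after 4 h and were treated about 23 h at 37C. Viability measured in the same wells by CellTiter-Fluor fluorescence after 1 h.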

[16] = qHTS assay to identify small molecule antagonists of the sonic hedgehog signaling (Shh) pathway (AID 1259369; calls by dose curve; also: nearly all actives have a fitted effect of over 45% in size; also: potency is read from the fitted curve at half-maximal effect)
Method in brief: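 Conditioned medium drives Shh signalling in 3T3Gli1-Luc cells; compounds in DMSO co-applied, 24hr at 37 C, then luciferase luminescence.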

[17] = qHTS assay to identify small molecule agonists of the estrogen receptor beta (ER-beta) signaling pathway - cell viability counter screen (AID 1259380); also: nearly all actives have a fitted effect of over 30% in size
Method in brief: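 Cells used were ER-beta-UAS-bla HEK293T in medium with 2% charcoal-stripped FBS. They were treated for 16 hr at 37C. Viability came from CellTiter-Glo luminescence.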

[18] = qHTS assay to identify small molecule antagonists of the estrogen receptor beta (ER-beta) signaling pathway - cell viability counter screen (AID 1259382); also: nearly all actives have a fitted effect of over 55% in size; also: potency is read from the fitted curve at half-maximal effect
Method in brief: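 Agonist-stimulated (1nM E2) ER-beta-UAS-bla HEK293T cells are incubated with library compounds for 16 hr at 37C. Cell viability is then assessed in the reporter-assay wells by adding CellTiter-Glo and reading luminescence after 30 min.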

[19] = biological target: Estrogen receptor (Homo sapiens) (UniProt P03372); assay: qHTS assay to identify small molecule agonists of the estrogen receptor alpha (ER-alpha) signaling pathway in the presence of an antagonist (AID 1259383; calls by dose curve; also: nearly all actives have a fitted effect of over 15% in size; also: potency is read from the fitted curve at half-maximal effect; as to activation: top concentration of the series differs between compounds)
Method in brief: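 Using VM7Luc4E2 cells seeded 24hr before treatment, antagonist ICI-182,780 (10.0nM final) was added, followed by compounds at 15 concentrations. Plates incubated 22hr; ONE-Glo luminescence quantified reporter activity.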

[20] = qHTS assay to identify small molecule phospholipidosis (PLD) inducers (AID 1259344; active = well fitted curve in the direction sought with a large enough effect; an effect the other way counts as inactive or inconclusive)
Method in brief: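 Phospholipidosis is scored by imaging LipidTOX-stained pits in HepG2 cells exposed to compound for 24 h at 37 C; pit counts and integrated intensities per well and per cell serve as outputs.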

Sequence of Thyrotropin receptor (Homo sapiens) (P16473 whole entry, looked up): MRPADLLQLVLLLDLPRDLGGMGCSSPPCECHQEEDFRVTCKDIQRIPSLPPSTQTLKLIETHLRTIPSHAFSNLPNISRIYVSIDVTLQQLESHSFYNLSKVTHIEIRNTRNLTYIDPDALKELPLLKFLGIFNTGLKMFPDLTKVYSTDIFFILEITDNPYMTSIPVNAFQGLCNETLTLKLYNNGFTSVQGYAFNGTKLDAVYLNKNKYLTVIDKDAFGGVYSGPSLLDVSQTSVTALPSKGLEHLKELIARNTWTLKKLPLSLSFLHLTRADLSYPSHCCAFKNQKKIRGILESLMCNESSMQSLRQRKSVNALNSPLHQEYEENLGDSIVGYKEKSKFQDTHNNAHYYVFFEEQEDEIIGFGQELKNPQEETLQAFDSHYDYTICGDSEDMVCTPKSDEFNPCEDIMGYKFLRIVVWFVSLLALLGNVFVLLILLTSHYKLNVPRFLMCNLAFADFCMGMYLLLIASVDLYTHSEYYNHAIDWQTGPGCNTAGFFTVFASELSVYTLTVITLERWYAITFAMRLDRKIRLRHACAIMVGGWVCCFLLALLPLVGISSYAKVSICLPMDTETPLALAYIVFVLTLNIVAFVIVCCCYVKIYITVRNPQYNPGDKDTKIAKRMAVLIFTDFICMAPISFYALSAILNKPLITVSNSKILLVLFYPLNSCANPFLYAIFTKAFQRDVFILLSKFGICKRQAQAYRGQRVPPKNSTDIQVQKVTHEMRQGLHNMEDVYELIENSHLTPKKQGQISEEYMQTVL
Sequence of Estrogen receptor beta (Homo sapiens) (Q92731 whole entry, looked up): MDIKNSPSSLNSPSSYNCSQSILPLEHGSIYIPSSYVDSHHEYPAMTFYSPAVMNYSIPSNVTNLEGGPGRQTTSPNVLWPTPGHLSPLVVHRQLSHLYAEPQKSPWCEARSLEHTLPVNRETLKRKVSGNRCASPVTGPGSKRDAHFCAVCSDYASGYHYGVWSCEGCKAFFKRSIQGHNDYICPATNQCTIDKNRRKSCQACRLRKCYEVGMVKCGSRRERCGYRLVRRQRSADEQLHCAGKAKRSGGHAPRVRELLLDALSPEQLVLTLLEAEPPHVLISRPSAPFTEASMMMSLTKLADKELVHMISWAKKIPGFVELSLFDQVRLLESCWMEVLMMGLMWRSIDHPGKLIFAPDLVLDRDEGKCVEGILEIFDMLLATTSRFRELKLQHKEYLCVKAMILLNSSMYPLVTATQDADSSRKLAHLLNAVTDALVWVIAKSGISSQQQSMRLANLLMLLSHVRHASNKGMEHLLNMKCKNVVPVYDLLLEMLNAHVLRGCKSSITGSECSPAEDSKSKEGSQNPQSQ
Sequence of Estrogen receptor (Homo sapiens) (P03372 whole entry, looked up): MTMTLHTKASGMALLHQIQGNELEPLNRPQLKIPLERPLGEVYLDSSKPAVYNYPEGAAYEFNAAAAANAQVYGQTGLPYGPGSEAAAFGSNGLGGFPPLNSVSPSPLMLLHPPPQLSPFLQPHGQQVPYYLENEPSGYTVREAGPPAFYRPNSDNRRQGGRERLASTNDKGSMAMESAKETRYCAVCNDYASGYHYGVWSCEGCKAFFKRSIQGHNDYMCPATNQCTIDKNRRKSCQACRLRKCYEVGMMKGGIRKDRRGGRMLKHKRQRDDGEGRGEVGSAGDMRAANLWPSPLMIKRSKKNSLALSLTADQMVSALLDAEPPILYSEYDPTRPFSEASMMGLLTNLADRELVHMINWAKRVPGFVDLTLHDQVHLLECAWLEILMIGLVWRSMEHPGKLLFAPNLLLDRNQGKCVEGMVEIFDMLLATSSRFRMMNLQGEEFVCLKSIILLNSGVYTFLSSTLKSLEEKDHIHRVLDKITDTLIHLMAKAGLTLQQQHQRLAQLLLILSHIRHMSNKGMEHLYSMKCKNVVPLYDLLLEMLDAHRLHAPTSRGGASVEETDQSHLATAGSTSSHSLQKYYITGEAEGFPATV
Sequence of Androgen receptor (Homo sapiens) (P10275 whole entry, looked up): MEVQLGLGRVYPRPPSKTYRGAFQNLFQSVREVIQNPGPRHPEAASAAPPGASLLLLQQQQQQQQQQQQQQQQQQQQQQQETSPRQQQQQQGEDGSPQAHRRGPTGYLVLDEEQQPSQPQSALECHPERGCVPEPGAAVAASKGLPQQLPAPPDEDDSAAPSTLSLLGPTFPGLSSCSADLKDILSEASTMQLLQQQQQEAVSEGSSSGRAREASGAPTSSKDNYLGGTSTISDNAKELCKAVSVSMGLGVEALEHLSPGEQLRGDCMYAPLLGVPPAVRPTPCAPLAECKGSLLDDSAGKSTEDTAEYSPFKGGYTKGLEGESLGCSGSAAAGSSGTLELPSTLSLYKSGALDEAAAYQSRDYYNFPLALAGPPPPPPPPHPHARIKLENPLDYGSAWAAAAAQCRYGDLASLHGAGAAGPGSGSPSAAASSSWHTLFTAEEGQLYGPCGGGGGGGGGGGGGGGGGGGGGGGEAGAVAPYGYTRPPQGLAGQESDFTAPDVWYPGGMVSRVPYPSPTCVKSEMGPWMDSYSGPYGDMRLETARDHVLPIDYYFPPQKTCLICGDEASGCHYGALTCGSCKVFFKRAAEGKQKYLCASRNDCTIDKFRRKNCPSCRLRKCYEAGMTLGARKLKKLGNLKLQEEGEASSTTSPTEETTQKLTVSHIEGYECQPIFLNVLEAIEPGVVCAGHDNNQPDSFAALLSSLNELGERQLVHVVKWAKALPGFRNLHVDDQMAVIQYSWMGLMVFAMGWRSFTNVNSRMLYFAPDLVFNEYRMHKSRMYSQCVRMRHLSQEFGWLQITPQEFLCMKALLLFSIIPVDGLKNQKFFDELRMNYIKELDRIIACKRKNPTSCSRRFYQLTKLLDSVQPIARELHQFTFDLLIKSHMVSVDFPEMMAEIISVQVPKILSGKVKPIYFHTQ

SMILES	Potency [1]	Potency [2]	Potency [3]	Potency [4]	Potency [5]	Potency [6]	Potency [7]	Potency [8]	Potency [9]	Potency [10]	Potency [11]	outcome [12]	Potency [13]	Potency [14]	Potency [15]	Potency [16]	Potency [17]	Potency [18]	Potency [19]	outcome [20]
O=C(N[C@H]1CN2CCC1CC2)c1ccc2c(c1)OCCO2	inactive	inactive	inactive	inactive	inactive	inactive	inactive	inactive	inactive	inactive	inactive	inactive	inactive							
C[N+](C)(C)CC1CO1 (stereo unspecified)	inactive	inactive	inactive	inactive	inactive	inactive	inactive		inactive	inactive	inactive	inactive	inactive	inactive	inactive	inactive	inactive	inactive	inactive	
CC[N+]1(CCOC(=O)C(O)(c2ccccc2)c2ccccc2)CCCCC1	inactive	inactive		inactive	inactive	inactive	inactive			inactive		inactive	inactive	inactive	inactive		inactive		inactive	inactive
COc1cc(CC#N)cc(OC)c1OC	inactive	inactive	inactive	inactive	inactive	inactive	inactive			inactive	inactive	inactive	inactive	inactive	inactive	inactive		inactive	inactive	
COP(=O)(OC)OC(Br)C(Cl)(Cl)Br (stereo unspecified)	inactive	inactive	61.2 µM (active) and 61.1 µM (active)	inactive	inactive	inactive	inactive		inactive	inactive	inactive	inactive	inactive	inactive	inactive	12.2 µM (active)	inactive	inactive	inactive	
CCC1(CC)C(=O)NC(=O)NC1=O	inactive	inactive		inactive	inactive	inactive	inactive		inactive	inactive				inactive	inactive	inactive				inactive
CCCCCCCCCCCC[N+](C)(C)CCOc1ccccc1	inactive	48.6 µM (active) and inactive		inactive	61.1 µM (active) and inactive	48.6 µM (active)	inactive			68.6 µM (active)		inactive	inactive	54.5 µM (active) and inactive	24.3 µM (active)	3.44 µM (active) and 473 nM (active)		19.3 µM (active) and 15 µM (active)		inactive
CN(C)N	inactive	inactive	inactive	inactive	inactive	inactive	inactive		inactive	inactive	inactive	inactive	inactive		inactive	inactive	inactive			
C#C[C@]1(O)CC[C@H]2[C@@H]3CCC4=CC(=O)CCC4=C3C=C[C@@]21CC	inactive	inactive		inactive	inactive	inactive	inactive			inactive		inactive	inactive	13.3 µM (active)	inactive			inactive	1.06 µM (active)	inactive
CCCCC1C(=O)NC(=O)N(C2CCCCC2)C1=O (stereo unspecified)	inactive	inactive		inactive	inactive	inactive	inactive	inactive	inactive	inactive				inactive	inactive	inactive	inactive			inactive
CC(O)CN1CCN(CC(=O)[O-])CCN(CC(=O)[O-])CCN(CC(=O)[O-])CC1.[Gd+3] (stereo unspecified)	inactive	inactive		inactive	inactive	inactive	inactive		inactive	inactive		inactive	inactive	inactive	inactive		inactive	inactive	inactive	inactive
CN[C@@H](C)[C@H](O)c1ccccc1	inactive	inactive		inactive	inactive	inactive	inactive	inactive	inactive	inactive		inactive	inactive	inactive	inactive	inactive	inactive		inactive	inactive
O=C(NCNC(=O)NC1C(=O)NC(=O)N1CO)NC1C(=O)NC(=O)N1CO (stereo unspecified)	inactive	inactive	inactive	inactive	inactive	inactive	inactive	inactive	inactive	inactive	inactive	inactive	inactive		inactive	inactive	inactive	inactive		inactive
c1ccc2sc(SNC3CCCCC3)nc2c1	inactive	inactive			inactive	inactive	inactive	inactive		inactive		inactive	inactive	inactive	inactive	61.1 µM (active)		inactive	inactive	inactive
CN1C(=O)CN=C(c2ccccc2)c2cc([N+](=O)[O-])ccc21	inactive	inactive	inactive	inactive	inactive	inactive	inactive			inactive	inactive	inactive	inactive	inactive	inactive	inactive			inactive	inactive
CCCC1CCCCN1 (stereo unspecified)	inactive	inactive			inactive	inactive	inactive			inactive		inactive	inactive	inactive	inactive	inactive	inactive	inactive	inactive	inactive
C=CCN1C[C@H](C)N([C@H](c2ccc(C(=O)N(CC)CC)cc2)c2cccc(OC)c2)C[C@H]1C	inactive	inactive		inactive	inactive	inactive	inactive		inactive	inactive		inactive	inactive	inactive	inactive	inactive	inactive	inactive		inactive
